Reference: the OligoGym collection

What follows are sequences tested against MUC4 (assay: pooled miR-30 sensor sort-seq; sequence = guide strand). Conditions: shRNA.

Sequence | sensor-assay potency score (higher = more potent)
TTCAGGAAGTCAATGACCGGGC | -0.298
TAACTGACACCATCCAAGGTGG | -0.587
TTGAAGGTGTAACTGACACCAT | 0.0208
TTGTCTGTGAAGTAGAGGGAAT | -1.17
TTGAAGAATCCTGACAGCCTTC | -0.37

The sequences below were run against MUDENG in the same assay as above. Conditions: shRNA.

Sequence | sensor-assay potency score (higher = more potent)
TAACATTTGGCATGATTCCTTC | -0.439
TTGAACTGAATGCTGATCTGCA | 0.719
TTATTGATGCGTGAACAGCTAT | -0.441
AAAAACTTGAACTGAATGCTGA | -0.0187
TATCCTGAAGTGGAGATCCATT | -1.27
TAATCTAAGTTCAAAGAGCAGT | -0.489
TTGAATGACTCTAAAGGTGGAG | 0.345
TTGGTGGGGAGACTCAAGCTGA | -1.09
TAGTTTTGTATTCCAAATGTGT | -0.698
TTATTCTTAGTTGTACTTCTTC | 0.0203
TTCTTAGTTGTACTTCTTCCTC | -1.23
TAAGATCCTAAAATGAAGCTTT | 0.347

Each sequence was assayed against MUL1 in the same assay as above. Conditions: shRNA.

Sequence | sensor-assay potency score (higher = more potent)
TTCTATAACAGCATAAGGCACG | -0.579
TTAGATAGTACTGCATGCCTTG | -0.152
TTGAGCTCTTGGGAGACCCGGG | -0.319
TTAACAGACCGCACAGCTCCTT | -0.45
TATAACAGCATAAGGCACGCAT | -0.0376
ATACACGGTCTCTAGACCCAGA | -0.85
TAACAGACCGCACAGCTCCTTC | -0.691
TTTAGCTCCCTTGAGCTCTTGG | -0.00208
TTGCAGTTTTCCACAAACTGGC | -0.401
TTTCTTTAACAGACCGCACAGC | -0.894
TACTCTTTAAATCTTCACCCAA | -0.305

These sequences were tested against MUM1L1 in the same assay as above. Conditions: shRNA.

Sequence | sensor-assay potency score (higher = more potent)
TTAGTGATCTTCCATAGGCAGT | -1.42
TAACTGGGTAACTAATATCAGC | -1.56
TAACACATGCACTTTCCTCTTT | -0.0342
TTGTGGTACATTTTGAGACAGC | -1.11
TTTGTTTCCACTTCACTTGGAA | 0.402
TTTGTTTCTCTTTACAATCAAA | -1.34
TATTTCTGATATTTAAACCAGA | -0.575
TATTTGATTGCAGACTTCTTGT | 0.00671
TTGAGATTTATTTAGGATCTTT | -0.143
TTAGATACTTTGCTTCAGCTGC | -0.267
TAAACCAGACTATCATTCCTGT | -0.0642
TTTGATTGCAGACTTCTTGTAA | 0.165
